{
  "source": "PubChem BioAssay (NCATS)",
  "note": "Records with an inconclusive call do not appear. Active and inactive are the calls of the source. Calls come from the whole dose curve; as a rule, active = well fitted cell-killing curve with a large enough effect; inconclusive = small, poorly fitted or top-dose-only effect, or effect the other way; inactive = no such curve, though single readings can be large or run the other way. Potency is the fitted concentration of half-maximal effect.",
  "data": [
    {"assay": "Viability qHTS for spleen associated tyrosine kinase inhibitor (SYKi) drug resistant MV4-11 cells (AID 1963824); note: nearly all actives have a fitted effect of over 35% in size", "conditions": "SYKi-resistant MV4-11 viability, CellTiter-Glo, 72 h; series mostly up to 45 µM", "outline": "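CellTiter-Glo luminescence, read 10 min after reagent addition, reports viability after a 72 hr compound exposure. Cells are an MV4-11 line made resistant to SYK inhibition, seeded at 500 per well onto compound-containing plates.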", "values": [
      {"molecule": "CC[C@H]1OC(=O)[C@](C)(F)C(=O)[C@H](C)[C@@H](O[C@@H]2O[C@H](C)C[C@H](N(C)C)[C@H]2O)[C@](C)(OC)C[C@@H](C)C(=O)[C@@H](C)[C@H]2N(CCCCn3cc(-c4cccc(N)c4)nn3)C(=O)O[C@]12C", "Potency": "10.3 µM (active)"},
      {"molecule": "CNc1nc(Nc2ccc(C(=O)N3CCOCC3)cc2OC)nc2[nH]cc(Cl)c12", "Potency": "6.51 µM (active)"},
      {"molecule": "O=C(O)c1cc(O[C@@H]2O[C@H](CO)[C@@H](O)[C@H](O)[C@H]2O)ccc1O", "Potency": "inactive"},
      {"molecule": "COc1cc(C(=O)OC[C@H]2O[C@H](O[C@@]3(CO)O[C@@H](CO)[C@H](O)[C@H]3O)[C@H](O)[C@@H](O)[C@@H]2O)ccc1O", "Potency": "inactive"},
      {"molecule": "Cc1ccc([C@@H]2CC=C(C(=O)O)[C@H](c3ccc(C(C)(C)C)cc3)N2S(=O)(=O)c2ccc(C)cc2)cc1", "Potency": "16.4 µM (active)"},
      {"molecule": "C=C1C(O)C(O)C2(CC3C(C)=CCC4C(C)(CO)CCCC34C)OC2C1O", "note": "(centres undefined)", "Potency": "inactive"},
      {"molecule": "C=C1CC[C@@H]2[C@@](C)(CO[C@@H]3O[C@H](CO)[C@@H](O)[C@H](O)[C@H]3O)[C@H](O)CC[C@@]2(C)[C@@H]1CC/C(C)=C/CO[C@@H]1O[C@H](CO)[C@@H](O)[C@H](O)[C@H]1O", "Potency": "inactive"},
      {"molecule": "CN(CCOc1ccc(-c2ccc3c(c2)OCO3)cc1C(C)(C)C)CC(=O)O", "Potency": "16.6 µM (active)"},
      {"molecule": "CO[C@H]1/C=C\\O[C@@]2(C)Oc3c(C)c(O)c4c(O)c(c5c(nc6cc(C)ccn65)c4c3C2=O)NC(=O)/C(C)=C\\C=C/[C@H](C)[C@H](O)[C@@H](C)[C@@H](O)[C@@H](C)[C@H](OC(C)=O)[C@@H]1C", "Potency": "16.4 µM (active)"}
    ]}
  ]
}
